Data on 83 molecules can be found in PubChem BioAssay AID743269 (The Scripps Research Institute Molecular Screening Center, 2014).

The campaign covered roughly 370,000 compounds. About 2,400 (0.65%) were called active.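 The calls were made as follows: active = inhibition above the screen-wide mean plus 3 SD (cut at about 13% in these data); inactive = the rest.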 The sample as a whole holds a higher share of actives than the screen did.

This assay relates to HIV-1 integrase (with human LEDGF/p75). Nature of the assay: blockers of LEDGF/p75-dependent integrase strand transfer – biochemical, TR-FRET, high throughput, primary screen (AID 743269).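 Also: signal is the Cy5 over europium emission ratio at 671 and 618 nm; 0% = plate median of compound wells.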 As to conditions: TR-FRET IN-LEDGF/p75 DNA integration, Eu/Cy5; at 3.7 µM; hits give high values.
Regarding `COc1ccccc1CCNC(=O)C1CCN(c2nc(C)cc(C)n2)CC1`, the inhibition was -0.51% (inactive).

As for `COc1cc(NC(=O)COC(=O)c2ccc([N+](=O)[O-])s2)cc(OC)c1OC`, the inhibition is 32.2% (active).

As to `CCOC(=O)[C@]12CCCC3=C1N(CCC3)C(=O)[C@@H](CC(=O)NCC13CC4CC(CC(C4)C1)C3)C2`, the inhibition was 0.85% (inactive).

As for `COC(=O)[C@H](C(C)C)N1CCc2nnn(Cc3ccc(C)cc3)c2-c2ccccc2S1(=O)=O`, the inhibition is 0.15% (inactive).

Consider `Clc1cc(NC2CCCCC2)ncn1`, for which the inhibition is 21.7% (active).

For the molecule `CN[C@H]1C[C@H]2c3cc(N4CCOCC4)ccc3CCN2C[C@H]1[C@H](C)O`, the inhibition was 3.07% (inactive).

In the case of `COC(=O)[C@]1(C#N)CC(=O)N(CC2CCCCC2)[C@@H]1c1ccccc1`, the inhibition was 8.17% (inactive).

For the molecule `COC(=O)C1CN(CCc2ccccc2)CCS(=O)(=O)N1Cc1ccc(F)cc1` (stereo not drawn), the inhibition is -0.36% (inactive).

For the molecule `C=CCn1c(SCC(=O)CC(=O)OCC)nc2cc(C(=O)N3CCC(C(N)=O)CC3)ccc2c1=O`, the inhibition was -1.71% (inactive).

For `CC(C)CSc1nnc(-c2cccnc2)n1Cc1ccccc1`, the inhibition was 1.09% (inactive).

For the molecule `CC1(C(=O)NS(=O)(=O)c2cccs2)CCN1C(=O)Cc1ccc(-c2ccccc2)cc1` (stereo not drawn), the inhibition is -0.36% (inactive).

Regarding `O=S(=O)(Cc1noc(-c2ccc(OC(F)(F)F)cc2)n1)c1ccc(F)cc1`, the inhibition was 0.93% (inactive).

For `CC(C)(C)OC(=O)NCCc1ccccc1/C=C/S(=O)(=O)NCc1ccc(F)cc1`, the inhibition was -1.63% (inactive).

`COc1cc(NC(=O)C2CCCN(S(=O)(=O)c3ccc(C(C)(C)C)cc3)C2)cc(OC)c1` (stereo not drawn): the inhibition was 2.62% (inactive).

As to `CCOc1ccc(CN2CCN(Cc3ccc(C)o3)CC2CCO)cc1` (stereo not drawn), the inhibition is -3.16% (inactive).

Regarding `CC(C)(C)C1C/C(=C/c2ccco2)C(=O)/C(=C/c2ccco2)C1` (stereo not drawn), the inhibition is 79.5% (active).

For the molecule `COc1ccc(OC)c(NC(=O)CSc2nc(-c3ccccc3)cc(=O)[nH]2)c1`, the inhibition is 2.74% (inactive).

Regarding `COC(=O)[C@]12C[C@H](CC(=O)NCC34CC5CC(CC(C5)C3)C4)C(=O)N(Cc3ccc(Cl)cc3Cl)C1=C[C@H](COCc1ccccc1)O[C@@H]2C`, the inhibition was -4.42% (inactive).

Take `C=CCN1C(=O)[C@@H](CC(=O)N2CCN(C(=O)OCC)CC2)[C@]2(C(=O)OCC)CCCCC/C=C/12`: the inhibition is -0.68% (inactive).

For `Cc1nc(SCC(=O)c2ccccc2)c([N+](=O)[O-])[nH]1`, the inhibition was -5.1% (inactive).

Regarding `CCOc1c(Br)cc(/C=C2\C(=O)N(CCC#N)N=C2C)cc1OC`, the inhibition is 36% (active).

Consider `OCCN1CCOCCOCCN(CCO)CCN(CCO)CC1`, for which the inhibition was -1.91% (inactive).

On to `CC1CCN(C(=O)COC(=O)CCC(=O)c2cccs2)CC1`, for which the inhibition is 0.03% (inactive).

Consider `O=[N+]([O-])c1ccc(NS(=O)(=O)c2ccccc2)c(Cl)c1`, for which the inhibition was 7.69% (inactive).

As for `O=C(Nc1nc(-c2ccco2)c(-c2ccco2)s1)c1ccco1`, the inhibition was 68.8% (active).

For the molecule `Cc1ccsc1-c1cc(C(=O)O)c2c(ccc3ccccc32)n1`, the inhibition was 0.22% (inactive).

On to `CSc1nc(N)c(C#N)c(-c2ccccc2Cl)c1C#N`, for which the inhibition is 30.9% (active).

Turning to `O=C(Nc1cc2c3c(c1)C1CCCC1CN3CC1CCCC21)c1ccc([N+](=O)[O-])cc1` (stereo not drawn), the inhibition is 0.76% (inactive).

In the case of `Cc1ccc(C(=O)C2CCN(CC(=O)NCCC(C)C)CC2)cc1`, the inhibition is 0.16% (inactive).

On to `O=C(CSc1nnc(-c2ccccn2)n1-c1ccc(Cl)cc1)Nc1ccccc1-c1ccccc1`, for which the inhibition was -2.85% (inactive).

For the molecule `COc1ccc(S(=O)(=O)/N=C2\C=C(NS(=O)(=O)c3ccccc3)C(=O)c3ccccc32)cc1`, the inhibition was 15.6% (active).

With `Cc1ccc(Cc2cnc(N)s2)o1`, the inhibition was 31.2% (active).

Regarding `CN(O)C(=S)c1ccccc1`, the inhibition was 21.8% (active).

`COC(=O)c1cc(OC)c(OC)cc1NC(=O)CSc1ccc(C)cc1`: the inhibition was -3.23% (inactive).

As to `CCc1ccccc1NC(=O)CSc1nnc(-c2cccs2)o1`, the inhibition is 1.45% (inactive).

Consider `CCOC(=O)[C@]12CCCCC/C=C\1N(Cc1ccc(OC)cc1)C(=O)[C@H]2CC(=O)N1CCOCC1`, for which the inhibition was -1.27% (inactive).

Consider `C=CCN1[C@@H](Cc2ccccc2)COc2cccc(N3CCSCC3)c2S1(=O)=O`, for which the inhibition is 1.03% (inactive).

For the molecule `CCCCOCCCNC(=O)C[C@H]1C[C@@]2(C(=O)OC)C(=C[C@H](COCc3ccccc3)O[C@@H]2C)N(Cc2cccc3ccccc23)C1=O`, the inhibition was -2.14% (inactive).

`COc1ccc(C(=O)CSc2nnc(-c3cnccn3)n2-c2ccc(C)cc2)cc1`: the inhibition was 0.86% (inactive).

In the case of `COCc1cc(C)nc2sc(C(=O)NC3CCCCC3)c(N)c12`, the inhibition is 0.63% (inactive).

With `C[C@@H]1ON(C)[C@H]2C[C@H]3c4[nH]c5cccc(-c6ccc7c(c6)OCO7)c5c4CCN3C[C@@H]12`, the inhibition was 4.41% (inactive).

For `CC1C(=O)N(Cc2cn(Cc3ccco3)nn2)CCS(=O)(=O)N1Cc1ccc(-c2cccc(CO)c2)cc1` (stereo not drawn), the inhibition was 1.97% (inactive).

On to `Cn1ccc(=Nc2ccc(NC(=O)c3ccc(N=c4ccn(C)c5ccc([N+](=O)[O-])cc45)cc3)cc2)cc1`, for which the inhibition was 19.9% (active).

On to `O=C(Nc1ccc(F)cc1)c1cccnc1N1CCOCC1`, for which the inhibition was 1.85% (inactive).

Consider `COc1cccc(/C=C2\CC3(OC(C)=O)CCCN2C3)c1` (stereo not drawn), for which the inhibition is -3.9% (inactive).

Consider `OC(c1ccccc1)C(CN1CCOCC1)c1ccccc1` (stereo not drawn), for which the inhibition was 2.05% (inactive).

In the case of `CN(CCc1ccccc1)C(=O)Cn1nc(-c2ccccc2)ccc1=O`, the inhibition was -1.71% (inactive).

As to `COc1cc(CCC(=O)OCC(=O)Nc2cccc(S(N)(=O)=O)c2)cc(OC)c1OC`, the inhibition was -0.51% (inactive).

On to `COC(=O)[C@]12C[C@H](CC(=O)N3CCOCC3)C(=O)N(Cc3ccc(Cl)cc3Cl)C1=C[C@H](C(C)C)O[C@@H]2C1CC1`, for which the inhibition was -2.5% (inactive).

On to `Cc1ccc(N=C2NC(=O)/C(=C/C=C/c3ccco3)S2)cc1C`, for which the inhibition was 16.8% (active).

On to `CCCNC(=O)C1(C)CCN1C(=O)Cc1ccc(-c2ccccc2)cc1` (stereo not drawn), for which the inhibition is 0.51% (inactive).

For `Cc1cc2c(c(=O)n1Cc1ccco1)C(c1ccccc1)C(C#N)=C(N)O2` (stereo not drawn), the inhibition is 42.2% (active).

Take `O=C(Nc1nnc(-c2ccccc2)o1)c1cccc(S(=O)(=O)N2CCOCC2)c1`: the inhibition was 4.42% (inactive).

Take `Cc1cc([N+](=O)[O-])c(NC2CCCCC2)c([N+](=O)[O-])c1`: the inhibition was 0.17% (inactive).

With `CCOC(=O)c1c(C)oc2cc(Br)c(OCC(N)=O)cc12`, the inhibition is -0.08% (inactive).

In the case of `O=C(NC1CCCCN(Cc2cccc(C(F)(F)F)c2)C1=O)c1ccccc1I` (stereo not drawn), the inhibition is -1.97% (inactive).

Take `O=C(NCc1cccs1)C1CCN(S(=O)(=O)c2ccccc2[N+](=O)[O-])CC1`: the inhibition is 3.07% (inactive).

Turning to `Cc1ccc(NC(=O)c2cc(C)nn2-c2ccccc2)c(C)c1`, the inhibition was -1.51% (inactive).

On to `Brc1ccc(C2CC(c3ccccc3)=Nc3ccccc3N2)cc1` (stereo not drawn), for which the inhibition was 5.04% (inactive).

Take `O=C(c1c[nH]c2ccccc12)N1CCC(Oc2cccnc2)CC1`: the inhibition is 8.82% (inactive).

As for `COC(=O)C1CN(CCc2ccccc2)CCS(=O)(=O)N1Cc1cccc(Cl)c1` (stereo not drawn), the inhibition was 0.85% (inactive).

Turning to `Cc1ccc2c(c1)N(CC(=O)N1CCCc3ccccc31)C(=O)C(C)O2` (stereo not drawn), the inhibition was 4.28% (inactive).

With `CCOC(=O)C1=C(C)NC2=C(C(=O)CC(C)(C)C2)C1c1ccc2c(c1)OCO2` (stereo not drawn), the inhibition was -1.19% (inactive).

`CCN(CC)S(=O)(=O)c1cc(C(=O)Nc2ccccn2)ccc1C`: the inhibition is 1.24% (inactive).

In the case of `CC1C(=O)N(Cc2cn(CC3CCCCC3)nn2)CCS(=O)(=O)N1Cc1ccc(-c2cccc(N(C)C)c2)cc1` (stereo not drawn), the inhibition is 5.48% (inactive).

`COc1ccc(C#CCNCc2ccc(OC)cc2OC)cc1`: the inhibition is -3.69% (inactive).

As for `CC(O)c1nc2ccccc2n1Cc1ccc([N+](=O)[O-])cc1` (stereo not drawn), the inhibition was 0.5% (inactive).

Turning to `O=C(Nc1ccccc1F)c1ccccc1-c1ccccc1`, the inhibition was -1.52% (inactive).

For `COc1ccc(-n2c(SCC(=O)Nc3ccc4cn[nH]c4c3)nnc2-c2cccnc2)cc1`, the inhibition is -0.62% (inactive).

For `C=CCN1C(=O)[C@@H](CC(=O)N2CCN(C(=O)c3ccco3)CC2)[C@]2(C(=O)OC)CCCCC=C12`, the inhibition was -3.78% (inactive).

For `COc1ccc(C(=O)C(C)OC(=O)c2cccc(S(=O)(=O)Nc3c(C)n(C)n(-c4ccccc4)c3=O)c2)cc1` (stereo not drawn), the inhibition was 1.63% (inactive).

For `COCc1cc(C)nc2sc3c(=O)n(-c4cccc5ccccc45)nnc3c12`, the inhibition was 18.6% (active).

On to `COc1ccc2c(C(C)c3ccc(N)cc3)cn(C)c2c1` (stereo not drawn), for which the inhibition was 3.86% (inactive).

Consider `COc1ccc(S[C@]2(C(=O)N(C)C)CC(=O)N(c3ccc(OC)cc3)[C@@H]2c2ccc(OC)cc2)cc1`, for which the inhibition was 2.73% (inactive).

Consider `O=S(=O)(Nc1ccc(O)c2ccccc12)c1ccc(OC(F)(F)F)cc1`, for which the inhibition is 16.5% (active).

As for `CCOc1cccc(=O)c2c(C)n(CC3CCCO3)c(C)c12` (stereo not drawn), the inhibition was 19.8% (active).

With `Oc1c(CN2CCOCC2)ccc(CN2CCOCC2)c1O`, the inhibition is 58% (active).

As for `COc1ccc(NC(=O)N2CCCC2C(=O)NCc2ccccc2Cl)cc1` (stereo not drawn), the inhibition is -4.21% (inactive).

Regarding `Cc1ccc(-n2c(SCC(=O)Nc3ccc(S(=O)(=O)Nc4nccs4)cc3)nnc2-c2ccccn2)cc1`, the inhibition is -3.23% (inactive).

For the molecule `NC1=CC(=O)C(=O)c2cccnc21`, the inhibition is 40% (active).

With `CCOC(=O)c1ccc(NC(=O)c2c(NCc3ccccc3)[nH]c(=O)[nH]c2=O)cc1`, the inhibition is 2.44% (inactive).

In the case of `COc1ccc(C(=O)/C=C/c2ccc(-c3ccccc3)cc2)cc1CSCC(=O)O`, the inhibition was 13.5% (active).

As for `COc1ccc(CNC(=O)C(C)NCc2ccccc2Cl)cc1` (stereo not drawn), the inhibition was -0.38% (inactive).
